# The source made the active and inactive calls. The call rests on the fitted dose curve; in most records, active means well fitted curve in the direction sought with a large enough effect; inconclusive means small, poorly fitted or top-dose-only effect, or another doubt; inactive means no such curve, though single readings can be large or run the other way.
# Target: Thyrotropin receptor (Homo sapiens) (UniProt P16473)
# Assay: qHTS Assay for Antagonists of the Thyroid Stimulating Hormone Receptor (AID 488980)
# Settings: TSHR-expressing cells, cAMP antagonist read-out; series mostly up to 57.5 µM
# Source text: TSH is an alpha/beta heterodimeric glycoprotein hormone secreted from the anterior pituitary gland which belongs to the glycoprotein hormone family. The actions of TSH are mediated by a seven-transmembrane receptor, which upon TSH binding couples preferentially to the G-alpha (s) protein (Gs), resulting in activation of adenylate cyclase and increase in cyclic adenosine 3', 5' monophosphate (cAMP). The TSH receptor (THSR) is mainly expressed in thyroid follicular cells and regulates their growth and function. This cell based assay was conducted on a TSHR transfected HEK 293 cell line, measuring cAMP stimulation using antibody-based Homogeneous Time Resolved Fluorescence (HTRF).
# Our goal is to identify small molecules that will inhibit (antagonize) the thyroid-stimulating hormone receptor (TSHR), a member of the 7 transmembrane-spanning receptor (7TMR) family of cell surface receptors. TSHR-mediated hyperthyroidism is important in thyroid pathology. The development of small molecule antagonists of TSHR may lead to therapeutic approaches for TSHR-mediated hyperthyroidism caused by constitutively activating mutations or stimulating auto-antibodies associated with Graves' disease. Graves' disease is the leading cause of hyperthyroidism and is caused by autoantibodies that stimulate TSHR (TsAbs) causing thyroid growth and unregulated overproduction of thyroid hormones and existing treatments have liabilities (agranulocytosis). In addition, TSHRs are known to be expressed in multiple extrathyroidal tissues including bone, brain, kidney, testis, fat and cells of the immune system but the role of the TSHR in these tissues is not clear. Therefore, TSHR antagonists/inverse agonists could be used as probes of extrathyroidal TSHR function. Finally, TSHR inverse agonists, which are a subclass of antagonists that inhibit agonist-independent (or basal or constitutive) TSHR signaling, could be used to inhibit TSH-independent signaling in patients with recurrent or metastatic thyroid cancer who are receiving thyroid hormone to suppress TSH.
# An anti cAMP antibody contains a fluorescent cryptate tag (excitation 337 nm; emission 620 nm) and the acceptor is cAMP-d2 (excitation 620 nm; emission 665 nm). When antibody and cAMP-d2 interact and are excited by a 337 nm light, a FRET occurs resulting in emission at 665 nm. The assay is competition between cAMP-d2 and cAMP (from the cell lysate). The homogeneous protocol allows for one step dispense after stimulation that is automation friendly.
# Step, Parameter, Value, Description
# 1, Cells, 3 uL, 2000 TSHR freshly harvested cells/well 1536 TC treated White solid bottom plate (Cells resuspended in 10 mM HEPES buffered HBSS and 70 uM RO 20-1724)
# 2, Compound, 23 nL, Libraries and controls
# 3, Compound, 1 uL, EC80 TSH (4 nM final)
# 5, Reagent, 2 uL, cAMP antibody diluted 1:20 in lysis buffer
# 6, Time, 30 minutes, Room temperature
# 7, Detector, HTRF settings, Viewlux
# Thyrotropin receptor (Homo sapiens), sequence (P16473 whole entry, looked up): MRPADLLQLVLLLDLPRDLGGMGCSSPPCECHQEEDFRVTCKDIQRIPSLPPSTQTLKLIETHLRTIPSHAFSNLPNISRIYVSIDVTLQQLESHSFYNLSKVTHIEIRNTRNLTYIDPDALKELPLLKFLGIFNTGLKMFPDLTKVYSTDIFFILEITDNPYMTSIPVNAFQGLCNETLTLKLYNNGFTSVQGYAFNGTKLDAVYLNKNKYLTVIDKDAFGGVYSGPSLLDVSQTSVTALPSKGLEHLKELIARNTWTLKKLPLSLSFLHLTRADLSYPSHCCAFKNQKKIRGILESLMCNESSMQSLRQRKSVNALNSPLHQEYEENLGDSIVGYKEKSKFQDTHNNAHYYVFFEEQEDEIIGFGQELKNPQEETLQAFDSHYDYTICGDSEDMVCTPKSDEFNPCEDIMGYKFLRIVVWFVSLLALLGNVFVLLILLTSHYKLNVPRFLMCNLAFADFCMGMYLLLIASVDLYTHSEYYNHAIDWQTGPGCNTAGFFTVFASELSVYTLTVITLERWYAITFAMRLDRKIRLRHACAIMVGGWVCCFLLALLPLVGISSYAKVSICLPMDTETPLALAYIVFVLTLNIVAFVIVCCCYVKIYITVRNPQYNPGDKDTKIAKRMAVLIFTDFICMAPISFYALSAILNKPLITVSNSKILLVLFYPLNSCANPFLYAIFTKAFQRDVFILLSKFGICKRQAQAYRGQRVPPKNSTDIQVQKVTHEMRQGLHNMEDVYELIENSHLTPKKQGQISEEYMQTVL
row,Structure (SMILES),outcome
1,c1ccc2c(c1)OCC(C1=NCCN1)O2 (configuration not stated),inactive
2,CN1C[C@H](CNC(=O)OCc2ccccc2)C[C@@H]2c3cccc4c3c(cn4C)C[C@H]21,inactive
3,Fc1ccc(C(OCCN2CCN(CCCc3ccccc3)CC2)c2ccc(F)cc2)cc1,inactive
4,c1ccc(C2CC2)c(OCC2=NCCN2)c1,inactive
5,CC(CCc1ccccc1)NC(C)C(O)c1ccc(O)cc1 (configuration not stated),inactive
6,Cc1ccc(S(=O)(=O)N[C@@H](CCCCN)C(=O)CCl)cc1,inactive
7,CNCC(O)c1ccc(O)cc1 (configuration not stated),inactive
8,O=c1[nH]c2ccccc2n1CCCN1CCC(n2c(=O)[nH]c3cc(Cl)ccc32)CC1,inactive
9,COC[C@H]1OC(=O)c2coc3c2[C@@]1(C)C1=C(C3=O)C2CCC(=O)[C@@]2(C)C[C@H]1OC(C)=O (some centres not stated),inactive
10,COc1ccccc1N1CCNCC1,inactive
11,O=C1NCN(c2ccccc2)C12CCN(CC1COc3ccccc3O1)CC2 (configuration not stated),inactive
12,C=C(C)[C@H]1Cc2c(ccc3c2O[C@@H]2COc4cc(OC)c(OC)cc4[C@@H]2C3=O)O1,inactive
13,NCC(O)c1ccc(O)cc1 (configuration not stated),inactive
14,CCCC(C)(COC(N)=O)COC(=O)NC(C)C (configuration not stated),inactive
15,Cc1cccc(C)c1NC1=NCCCS1,inactive
16,CC[N+](CC)(CC)CC,inactive
17,Clc1cccc(N2CCNCC2)c1,inactive
18,N#CC(C#N)=Cc1ccc(O)c(O)c1,inactive
19,Cc1ncc(CNC(=O)N(CCCl)N=O)c(N)n1,inactive
20,COc1ccc(Cc2nccc3cc(OC)c(OC)cc23)cc1OC,inactive
21,NCC1(CC(=O)O)CCCCC1,inactive
22,CCC1(C2=NCCN2)Cc2ccccc2O1 (configuration not stated),inactive
23,O=c1[nH]c2ccccc2n1C1CCN(CCCC(c2ccc(F)cc2)c2ccc(F)cc2)CC1,inactive
24,CCCN1CCC[C@@H]2Cc3nc(N)ncc3C[C@H]21,inactive
25,Nc1ccncc1,inactive
26,CCn1cc(C(=O)O)c(=O)c2ccc(C)nc21,inactive
27,NCC(CC(=O)O)c1ccc(Cl)cc1 (configuration not stated),inactive

# — PubChem BioAssay (NCATS)
